Results filed as inconclusive are left out. The source made the active and inactive calls. Calls follow the shape of the dose curve; as a rule, active = well fitted curve in the direction sought with a large enough effect; inconclusive = small, poorly fitted or top-dose-only effect, or another doubt; inactive = no such curve, though single readings can be large; an effect the other way counts as inactive or inconclusive.
Legend:
CRL-7250 = normal cell line; assay: Cytotoxic Profiling of Annotated Libraries Using Quantitative High-Throughput Screening (AID 1296008); details: Five cell lines viability, CellTiter-Glo ATP luminescence, 48-72 h; max response: active compounds read low; also: nearly all actives have a fitted effect of over 60% in size; as to max response: % is scaled to controls: 0 for no effect and ±100 for the full control effect
Outline: (§1)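 Cytotoxicity was measured as CellTiter-Glo ATP luminescence, read after 10 min at room temperature. Compound treatment of the cells lasted 48 or 72 hr at 37 degrees Celsius in a qHTS format.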

HEK293 = assay: as above; details: Five cell lines viability, CellTiter-Glo ATP luminescence, 48-72 h; max response: active compounds read low
Outline: as §1

HaCat [1] = assay: as above; details: Five cell lines viability, CellTiter-Glo ATP luminescence, 48-72 h; max response: active compounds read low
Outline: as §1

KB-3-1 = assay: as above; details: Five cell lines viability, CellTiter-Glo ATP luminescence, 48-72 h; max response: active compounds read low
Outline: as §1

NIH3T3 = assay: as above; details: Five cell lines viability, CellTiter-Glo ATP luminescence, 48-72 h; max response: active compounds read low
Outline: as §1

HACAT [2] = assay: qHTS assay to identify novel small-molecules to repurpose for Merkel cell carcinoma treatment (AID 1296009); details: MCC and control cell lines, CellTiter-Glo viability, 72 h; at 44.8 µM (top of the series) unless noted; also: nearly all actives have a fitted effect of over 60% in size
Outline: (§2)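 Cell viability measured by CellTiter-Glo following 72 hr compound treatment at 37 degree celsius, with NPC and MIPE libraries tested in 8- and 11-point concentration series.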

HEK293T = assay: as above; details: MCC and control cell lines, CellTiter-Glo viability, 72 h; series mostly up to 44.8 µM
Outline: as §2

C33A = assay: Primary qHTS to identify gynecologic anti-cancer compounds using libraries of approved drugs and bioactive compounds (AID 1345084); details: Gynecologic cancer cell panel viability, ATPlite luminescence, 48 h; series mostly up to 57.5 µM; also: % is scaled to controls: 0 for no effect and ±100 for the full control effect; nearly all actives have a fitted effect of over 55% in size
Outline: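 Five-concentration response, 48 h; readout is ATP-driven luciferase luminescence.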

COC(=O)C[C@@H]1C(C(=O)O)=CO[C@@H](O[C@@H]2O[C@H](CO)[C@@H](O)[C@H](O)[C@H]2O)/C1=C\COC(=O)/C=C\c1ccccc1
inactive: max response (CRL-7250) -11.7% | outcome (HEK293) | outcome (HaCat [1]) | max response (KB-3-1) -0.0915% | max response (NIH3T3) -14.1% | outcome (HACAT [2]) inactive [at 17.4 µM] | Potency (HEK293T) | Potency (C33A)

CC(=O)N1CCN(NC(=O)c2ccc(F)cc2)CC1
inactive: max response (CRL-7250) -0.968% | outcome (HEK293) | outcome (HaCat [1]) | max response (KB-3-1) 8.34% | max response (NIH3T3) -3.31% | outcome (HACAT [2]) | Potency (HEK293T) | Potency (C33A)

CCc1c(CC(N)=O)c2cc(OCCCP(=O)(O)O)ccc2n1Cc1ccccc1
inactive: max response (CRL-7250) -8.49% | outcome (HEK293) | outcome (HaCat [1]) | outcome (KB-3-1) | max response (NIH3T3) -4.64% | outcome (HACAT [2]) | Potency (HEK293T) | Potency (C33A)

COC(=O)C1=CO[C@@H](O[C@@H]2O[C@H](COC(=O)/C=C/c3cc(OC)c(O)c(OC)c3)[C@@H](O)[C@H](O)[C@H]2O)[C@@H]2C(CO)=CC[C@H]12
inactive: max response (CRL-7250) -6.59% | outcome (HEK293) | outcome (HaCat [1]) | max response (KB-3-1) 1.62% | max response (NIH3T3) 0.53% | outcome (HACAT [2]) inactive [at 17.4 µM] | Potency (HEK293T) | Potency (C33A)

CCn1nnnc1NCc1ccc(C(C)C)cc1
inactive: outcome (CRL-7250) | outcome (HEK293) | outcome (HaCat [1]) | max response (KB-3-1) 2.69% | outcome (NIH3T3) | outcome (HACAT [2]) | Potency (HEK293T) | Potency (C33A)

C[C@@H]1O[C@@H](OC[C@H]2O[C@@H](OCCc3ccccc3)[C@H](O)[C@@H](O)[C@@H]2O)[C@H](O)[C@H](O)[C@H]1O
inactive: max response (CRL-7250) -0.537% | outcome (HEK293) | outcome (HaCat [1]) | outcome (KB-3-1) | max response (NIH3T3) 4.11% | outcome (HACAT [2]) inactive [at 17.4 µM] | Potency (HEK293T) | Potency (C33A)

CC(C)(O)c1ccc2c(c1)C(=O)CC1[C@](C)(CO)CCC[C@]21C (stereo partly specified)
inactive: max response (CRL-7250) -1.72% | outcome (HEK293) | outcome (HaCat [1]) | max response (KB-3-1) -6.05% | max response (NIH3T3) -3.87% | outcome (HACAT [2]) | Potency (HEK293T) | Potency (C33A)

C[C@@H]1O[C@@H](O[C@H]2[C@H](OC(=O)[C@]34CCC(C)(C)C[C@H]3C3=CCC5[C@@]6(C)C[C@H](O)[C@H](O[C@@H]7O[C@H](CO[C@@H]8OC[C@H](O)[C@H](O)[C@H]8O)[C@@H](O)[C@H](O)[C@H]7O)C(C)(C)C6CC[C@@]5(C)[C@]3(C)C[C@H]4O)OC[C@@H](O)[C@@H]2O)[C@H](O)[C@H](O[C@@H]2OC[C@](O)(CO)[C@H]2O)[C@H]1O[C@@H]1OC[C@H](O)[C@H](O[C@@H]2OC[C@@H](O)[C@H](O)[C@H]2O)[C@H]1O (stereo partly specified)
inactive: max response (CRL-7250) -6.86% | outcome (HEK293) | outcome (HaCat [1]) | outcome (KB-3-1) | max response (NIH3T3) -1.57% | outcome (HACAT [2]) inactive [at 9.27 µM] | outcome (HEK293T) inactive [at 9.27 µM] | activity change, negative = cytotoxicity (C33A) -0.101% [at 6.55 µM]

CC1OC(OC2C(O)C(C(=O)O)OC(OC3CCC4(C)C(CCC5(C)C4C=CC4=C6CC(C)(C)CC(O)C6(C)CCC45C)C3(C)C)C2OC2OCC(O)C(O)C2O)C(O)C(O)C1O (stereo unspecified)
inactive: max response (CRL-7250) -1.54% | outcome (HEK293) | outcome (HaCat [1]) | max response (KB-3-1) 1.62% | outcome (NIH3T3) | outcome (HACAT [2]) inactive [at 9.27 µM] | outcome (HEK293T) inactive [at 9.27 µM] | activity change, negative = cytotoxicity (C33A) 25.5% [at 11.6 µM]

O=C1NC(=Nc2ccccc2F)S/C1=C\c1ccc(C(=O)O)cc1
inactive: max response (CRL-7250) -10.7% | outcome (HEK293) | outcome (HaCat [1]) | outcome (KB-3-1) | max response (NIH3T3) -1.07% | outcome (HACAT [2]) | Potency (HEK293T) | Potency (C33A)

CC1CCC2C(C(=O)O)=CC3C(O)C(C)(C)CC123 (stereo unspecified)
inactive: max response (CRL-7250) -11.2% | outcome (HEK293) | outcome (HaCat [1]) | outcome (KB-3-1) | max response (NIH3T3) -3.55% | outcome (HACAT [2]) | Potency (HEK293T) | Potency (C33A)

CCC(C)/C=C(C)/C=C/C1=CC2=C(Cl)C(=O)C(C)(OC(C)=O)C(=O)C2=CN1C1CCCCN(C(CCC(N)=O)C(=O)O)C1=O (stereo unspecified)
inactive: outcome (CRL-7250) | outcome (HEK293) | outcome (HaCat [1]) | outcome (KB-3-1) | max response (NIH3T3) -1.04% | outcome (HACAT [2]) inactive [at 17.4 µM] | Potency (HEK293T) | Potency (C33A)

C[C@@H]1O[C@@H](O[C@H]2[C@H](O[C@H]3[C@H](O[C@H]4CC[C@@]5(C)C(CC[C@]6(C)C5CC=C5[C@@H]7CC(C)(C(=O)O)C[C@@H](O)[C@]7(C)CC[C@]56C)[C@@]4(C)CO)O[C@H](C(=O)O)[C@@H](O)[C@@H]3O)O[C@H](CO)[C@H](O)[C@@H]2O)[C@H](O)[C@H](O)[C@H]1O (stereo partly specified)
inactive: max response (CRL-7250) -5.52% | outcome (HEK293) | outcome (HaCat [1]) | outcome (KB-3-1) | max response (NIH3T3) -3.63% | outcome (HACAT [2]) inactive [at 9.27 µM] | outcome (HEK293T) inactive [at 9.27 µM] | activity change, negative = cytotoxicity (C33A) 4.66% [at 11.6 µM]

NC(=O)c1cccc(-c2cc(O)cc(OC(=O)NC3CCCCC3)c2)c1
inactive: outcome (CRL-7250) | outcome (HEK293) | outcome (HaCat [1]) | outcome (KB-3-1) | max response (NIH3T3) -15.7% | outcome (HACAT [2]) inactive [at 17.4 µM] | Potency (HEK293T) | Potency (C33A)

CC1=CC(=O)CC(C)(C)C1(O)CCC(C)O (stereo unspecified)
inactive: outcome (CRL-7250) | outcome (HEK293) | outcome (HaCat [1]) | outcome (KB-3-1) | max response (NIH3T3) 2.02% | outcome (HACAT [2]) | Potency (HEK293T) | Potency (C33A)

CCC/C=C/C(=O)O[C@H]1CC(C)(C)CC2[C@]13[C@H](O)O[C@@]21CCC2[C@@]4(C)CC[C@H](O[C@@H]5O[C@H](C(=O)O)[C@@H](O)[C@H](O[C@@H]6O[C@H](CO)[C@H](O)[C@H](O)[C@H]6O[C@@H]6O[C@@H](C)[C@H](O)[C@@H](O)[C@H]6O[C@@H]6OC[C@](O)(CO)[C@H]6O)[C@H]5O[C@@H]5O[C@H](CO)[C@H](O)[C@H](O)[C@H]5O)C(C)(C)C4CC[C@@]2(C)[C@]1(C)C[C@H]3OC(C)=O (stereo partly specified)
inactive: max response (CRL-7250) -6.81% | outcome (HEK293) | outcome (HaCat [1]) | max response (KB-3-1) 6.11% | max response (NIH3T3) 0.954% | outcome (HACAT [2]) inactive [at 9.27 µM] | outcome (HEK293T) inactive [at 9.27 µM] | activity change, negative = cytotoxicity (C33A) -4.15% [at 6.55 µM]

CCc1cc2c(=O)c(-c3nc4ccccc4s3)coc2c(CN2CCCCC2)c1O
inactive: max response (CRL-7250) 0.116% | outcome (HEK293) | outcome (HaCat [1]) | max response (KB-3-1) -10.9% | max response (NIH3T3) 2.93% | outcome (HACAT [2]) inactive [at 17.4 µM] | Potency (HEK293T) | Potency (C33A)

— PubChem BioAssay (NCATS)
